VDR inhibitor: Inhibitors of the vitamin D receptor (VDR): qHTS | Potency, µM, usual class: inhibitors | VDR-SRC2-3 peptide fluorescence polarization, 2 h | actives 0.93% (n = 400,000) | Vitamin D3 receptor (Homo sapiens), P11473
Target sequence (P11473 whole entry, looked up): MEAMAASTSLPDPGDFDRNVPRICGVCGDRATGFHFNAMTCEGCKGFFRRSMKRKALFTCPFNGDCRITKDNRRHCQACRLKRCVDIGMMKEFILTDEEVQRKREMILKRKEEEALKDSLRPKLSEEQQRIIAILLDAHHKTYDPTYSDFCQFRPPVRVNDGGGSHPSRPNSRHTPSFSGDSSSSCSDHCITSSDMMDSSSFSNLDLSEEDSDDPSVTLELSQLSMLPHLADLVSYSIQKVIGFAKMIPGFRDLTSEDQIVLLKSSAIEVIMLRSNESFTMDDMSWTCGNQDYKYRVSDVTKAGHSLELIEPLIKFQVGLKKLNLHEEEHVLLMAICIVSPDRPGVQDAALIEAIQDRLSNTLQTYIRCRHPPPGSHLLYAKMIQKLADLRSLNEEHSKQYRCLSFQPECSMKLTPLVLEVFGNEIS
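The screen uses fluorescence polarization to detect compounds that interfere with recruitment of the SRC2-3 coactivator peptide to VDR; plates are read after 2 h at room temperature.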
BAZ2B inh: qHTS Assay for Inhibitors of BAZ2B; Potency, µM (titrated, usually from 114 µM), hits mostly inhibitors; actives 4.4% (n = 360,000); Bromodomain adjacent to zinc finger domain protein 2B (Homo sapiens), Q9UIF8; AlphaScreen BAZ2B-H3K14Ac peptide displacement; also: nearly all actives have a fitted effect of over 60% in size
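In this displacement format the biotinylated H3(5-23) peptide acetylated at Lys14 serves as ligand at 50 nM, with BAZ2B at 50 nM in PBS pH 7.4 containing 0.01% Tween-20. Donor and acceptor beads are 10 ug/mL final.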
PLK1 PBD inh: qHTS for Inhibitors of PLK1-PDB (polo-like kinase 1 - polo-box domain): Primary Screen. Serine/threonine-protein kinase PLK1 (Homo sapiens), P53350. Plk1 PBD binding of FITC phosphopeptide, fluorescence polarization. Potency, µM, hits mostly inhibitors. actives 2.8% (n = 360,000). AID 720504, 2013; also: series mostly up to about 57 µM; nearly all actives have a fitted effect of over 65% in size
HP1b chromo inh: HTS for Inhibitors of HP1-beta Chromodomain Interactions with Methylated Histone Tails; Chromobox protein homolog 1 (Homo sapiens), P83916; AlphaScreen HP1-beta / biotin-H3K9me3 peptide binding; Potency, µM (series often up to 114 µM), hits mostly inhibitors; actives 0.56% (n = 390,000); AID 540317, 2011; also: nearly all actives have a fitted effect of over 70% in size
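HP1-beta protein (50 nM final) preincubated 30 min at room temperature with biotinylated H3(1-18)K9me3 peptide (50 nM) in PBS pH 7.4, 0.01% Tween-20, then compound added for 30 min. AlphaScreen streptavidin donor/nickel chelate acceptor beads (10 ug/mL final), 30 min dark, luminescence read.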
G9a block: qHTS Assay for Inhibitors of Histone Lysine Methyltransferase G9a. Histone-lysine N-methyltransferase EHMT2 (Homo sapiens), Q96KQ7. G9a H3K9 monomethylation, AlphaScreen, 2 h. Potency, µM (doses to about 102 µM), most hits filed as inhibitors. actives 8.8% (n = 350,000); also: nearly all actives have a fitted effect of over 75% in size
Target sequence (Q96KQ7 913-1193 limits assumed): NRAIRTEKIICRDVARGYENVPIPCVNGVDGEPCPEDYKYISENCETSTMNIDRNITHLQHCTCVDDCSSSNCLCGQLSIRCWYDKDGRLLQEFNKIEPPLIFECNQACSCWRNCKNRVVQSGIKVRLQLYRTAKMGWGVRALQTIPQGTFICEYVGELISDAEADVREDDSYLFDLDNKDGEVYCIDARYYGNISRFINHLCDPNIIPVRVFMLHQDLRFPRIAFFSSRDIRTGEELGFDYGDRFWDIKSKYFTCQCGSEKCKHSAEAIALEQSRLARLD
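G9a (20 nM) preincubated 15 min RT with compounds, then 500 nM biotinylated H3K9 peptide and 20 uM SAM added; 2 h RT reaction. Monomethyl-H3K9 product detected by AlphaScreen with anti-H3K9me1 antibody, streptavidin donor and anti-rabbit IgG acceptor beads.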
JMJD2A Tudor: qHTS Assay for Inhibitors of JMJD2A-Tudor Domain | AID 504339, 2011 | Lysine-specific demethylase 4A (Homo sapiens), O75164 | AlphaScreen JMJD2A-Tudor / H3K4me3 peptide binding | actives 4.4% (n = 390,000) | Potency, µM (top dose mostly 114 µM), most hits filed as inhibitors; also: nearly all actives have a fitted effect of over 50% in size
Hits are given with their value; . = inactive; ? = inconclusive; / = no result given; ! = not active in a repeat; [ ] = another dose, or the depositor's remark. Shown are actives, neighbours in structure and some others; about 11% of the full set was active somewhere. Calls follow the shape of the dose curve; as a rule, active = well fitted curve in the direction sought with a large enough effect; inconclusive = small, poorly fitted or top-dose-only effect, or another doubt; inactive = no such curve, though single readings can be large; an effect the other way counts as inactive or inconclusive.

SMILES	VDR inhibitor	BAZ2B inh	PLK1 PBD inh	HP1b chromo inh	G9a block	JMJD2A Tudor
N#C/C(=C\c1ccc(N2CCCC2)c([N+](=O)[O-])c1)c1nc2ccccc2[nH]1	.	?	.	.	/	.
COc1ccc(/C=C2\Cc3ccccc3C2=O)cc1OC	.	?	.	.	.[2.33 µM]	.
CC(=O)c1ccc2c3c(cccc13)CC2	.	.	.	.	.	.
O=C1COC(c2ccccc2)C2CCCCN12 (stereo not drawn)	.	.	.	.	.	.
C=CC[C@@H](CC(=O)NCCO)C(=O)NC[C@H](OC(=O)[C@@H](CC=C)Cc1ccc(F)cc1)c1ccccc1	.	/	.	.	/	.
CCc1ccc(/C=C2/SC(=S)N(CCCC(=O)Nc3ccccc3C(=O)O)C2=O)cc1	?	.	24µM	.	?	50µM
FC(F)(F)c1cc(C(F)(F)F)c2ccc(N3CCN(c4ccc(Cl)cc4)CC3)nc2n1	.	.	.	.	.	.
O=C(COC(=O)CCc1nc2ccccc2s1)Nc1ccc(S(=O)(=O)N2CCOCC2)cc1	.	.	.	.	56.2µM	.
S=c1[nH]c(-c2ccccc2)cn1/N=C/c1ccccc1Br	?	?	.	.	2.5µM	.
CN1C(=O)/C(=C/c2cn(CC(=O)N3CCCCC3)c3ccccc23)NC1=S	.	.	.	.	40µM	.
Cn1cc(S(=O)(=O)N2CCCC2)cc1C(=O)Nc1cccc(C(F)(F)F)c1	.	.	.	.	.[0.0925 µM]	.
COc1ccc(CNC(=O)c2cc3c(=O)n4cccc(C)c4nc3s2)cc1	.	.	/	.	.	.
CC(/C=N/Nc1nnc(C)c(=O)[nH]1)=C\c1ccccc1	.	.	.	.	10µM	.
CCOC(=O)c1cc2c(=O)n3ccccc3nc2n(CCCOC)c1=NC(=O)c1c(-c2c(F)cccc2Cl)noc1C	.	.	/	.	?	.
O=c1c2cn[nH]c2[nH]c(=S)n1-c1ccccc1Cl	.	.	.	.	45µM	.
CCOC(=O)c1cc(-c2ccc(OC)cc2)nn1Cc1ccccc1	.	/	/	.	.	.
Nc1c(N=Nc2cccc(Cl)c2)c(=O)[nH]n1-c1ccccc1	.	.	.	.	.	.
Cc1ccc(/C=N/n2c(-c3ccc(Cl)cc3)n[nH]c2=S)o1	.	.	.	.	/	?
CCc1cc2c(nc1CC)CCN(CC/C(C)=N/OC[C@H]1O[C@H](c3ccccc3)C=C[C@@H]1Oc1ccc(OC)cc1)C2	/	?	/	/	45µM	/
CCOc1ccc(-c2cc(C(=O)Nc3ccc(C)c(NS(C)(=O)=O)c3)[nH]n2)c(C)c1	/	/	.	/	/	/
Cc1ccc(C)c(N2CCN(C(=O)Cn3cnc4onc(-c5ccc(F)cc5)c4c3=O)CC2)c1	.	.	/	.	.	.
O=[N+]([O-])c1cc2ncccc2c2ncccc12	/	/	.	/	/	/
Cc1ccc(C(=O)N[C@H](C(=O)OCc2cc(=O)n3c(n2)sc2ccccc23)C(C)C)cc1	.	.	.	.	39.8µM	.
O=C(CCN1C(=O)/C(=C/c2cccs2)SC1=S)N1CCCCC1	.	8.9µM	.	?	10µM	?
NC(N)=NCCC[C@H](N)C(=O)NCC(=O)N[C@@H](CC(=O)O)C(=O)N[C@@H](CO)C(=O)O	.	/	/	/	/	/
SMILES	VDR inhibitor	BAZ2B inh	PLK1 PBD inh	HP1b chromo inh	G9a block	JMJD2A Tudor
NS(=O)(=O)c1cccc(NC(=O)c2cccs2)c1	25.1µM	.	13.4µM	.	.[12.7 µM]	.[11.4 µM]
CCOC(=O)C1(C)CCCN1C(=O)c1cccs1 (stereo not drawn)	/	/	.	/	/	/
Cc1c(Cl)cccc1NC(=S)C(=C([O-])c1ccc(Cl)s1)[n+]1ccccc1	.	/	.	?	/	50.1µM
N#CC1=C(SCc2ccccc2)NC(=O)CC1c1ccccc1 (stereo not drawn)	.	.	.	.	.	.
CCC1(C)Cc2c(sc3nc(NC)n(C)c(=O)c23)CO1 (stereo not drawn)	.	?	.	.	32µM	?
COc1ccc2c(c1)c(N1CCCC1=O)c(C(=O)Nc1ccc(Cl)cc1C)n2C	.	.	/	.	.	.
O=C(Nc1ccccc1)/C(=C/c1ccc([N+](=O)[O-])cc1)NC(=O)c1ccco1	.	.	.	.	17.8µM	.
CC(=O)Nc1ccc(S(=O)(=O)N(C)CC(=O)OCCOc2cccc(C)c2)cc1	.	.	.	.	/	.
CCCOc1cccc(C2/C(=C(/O)c3ccc4c(c3)CC(C)O4)C(=O)C(=O)N2CCN2CCOCC2)c1 (stereo not drawn)	.	.	.	.	50.1µM	.
Cc1ccc(NC(=O)CSc2ncn[nH]2)cc1	.	.	.	.	.	.
Oc1c(N=Nc2ccccn2)ccc2ccccc12	?	3.2µM	.	5µM	.[0.501 µM]	2.8µM
CC1(C2CCC3C4CCC5CC6(CCC5(C)C4C(=O)CC32C)OCCO6)OCCO1 (stereo not drawn)	.	/	.	.	/	.
CC(C)C(=O)N1CCc2cc(-c3csc(N)n3)ccc21	.	?	24µM	.	?	.
Cc1cccc(Nc2nc(-c3ccc(F)c(C)c3)cs2)n1	.	.	.	.	.	.
CCC/C=C/c1ccc(CN2C(C)C(=O)N(Cc3cn(CC4CCCCC4)nn3)CCS2(=O)=O)cc1 (stereo not drawn)	/	/	.	/	/	/
CCCCN(C)C(=O)Cc1c(OC)ccc2cc(Br)ccc12	22µM	.	24µM	?	32µM	25µM
O=C1NC(c2ccccc2Cl)Nc2ccccc21 (stereo not drawn)	.	.	.	.	.	.
CN1/C(=C\C=C2/SC(=S)NC2=O)C(C)(C)c2ccccc21	?	7.94µM	.	?	7.94µM	?
O=C1Nc2cc(Cl)c(Cl)cc2N(O)N1c1ccc(Cl)c(Cl)c1	.	.	.	.	.[12.7 µM]	.
CC(=O)N1CCN(c2ccc(NCc3ccc(-c4cccc(Cl)c4)o3)cc2)CC1	?	/	/	?	/	39.8µM
CC(=O)Oc1ccc(/C=C2/C(=O)N(c3ccccc3)N=C2C)cc1	?	?	2.12µM	.	?	?
COc1cccc(C(=O)N2CCN(C3CCN(Cc4ccccc4)CC3)CC2)c1	/	28µM	/	/	8.9µM	/
Cc1ccc(N(CC(=O)NCCSc2ccccn2)S(C)(=O)=O)cc1	.	.	?	.	28.2µM	.
COc1ccc(C)cc1S(=O)(=O)Nc1cccc(-c2ccc(N3CCCC3)nn2)c1	.	.	/	.	.	.
Cc1ccc(S(=O)(=O)NCCSCc2ccccc2)cc1	.	.	.	.	10µM	.
CC1=NN(c2ccccc2)C(=O)/C1=C/c1cccc(C)c1	50.1µM	?	2.12µM	.	50.1µM	.
CCn1c2c(c(=O)n3ncc(C(=O)Nc4cccc(Cl)c4C)c13)CN(Cc1ccc(OC)cc1)CC2	.	.	/	.	14µM	?
CC(C)c1ccc(Nc2nc(Cl)nc(NCCO)n2)cc1	.	.	.	.	/	.
COc1ccc(-c2nnc3ccc(SCC(=O)N4CCCCCC4)nn23)cc1OC	.	.	.	.	?	.
O=[N+]([O-])c1ccccc1CNC1CCCc2ccccc21 (stereo not drawn)	.	56.2µM	.	?	?	28.2µM

Screening results: PubChem, National Center for Advancing Translational Sciences (NCATS)
